Compounds without any hit were thinned out: in the full panel of roughly 83,000, 20% have a hit.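 Each cell line was grown in a 96-well plate and treated with one concentration of compound for 48 hours. Values below 10 were considered active.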 Values without a mark were called inactive. Calls of active or inactive are those of the source.
Each compound was assayed on NCI-H322M lung (assay: NCI-60 one-dose screen, 48 h (100 = growth as untreated, 0 = no growth, -100 = all killed)). Conditions: 10 µM unless noted.

Compared with `CCN(CC)S(=O)(=O)c1ccc2[nH]c(=O)cc(C(=O)Nc3ccc(OC)cc3OC)c2c1`, `Cc1cc(C)c2c(=O)[nH]c(SCC(=O)Nc3cccc(S(=O)(=O)N(C)C)c3)nc2n1` is higher in growth: 116% for the first, 122% for the second.

`COc1ccc(/C=C/C(=O)OCC(=O)NNC(=O)c2ccccc2)cc1OC` and `Cc1c(C(=O)NCc2ccccc2)[n+](=O)c2cc(F)ccc2n1[O-]` are the same in growth: 117% for the first, 117% for the second.

First: COc1ncc(-c2ccc3ncnc(Nc4cccc(Cl)c4)c3c2)cc1N(S(C)(=O)=O)S(C)(=O)=O
Second: COc1cccc2nc(Nc3ccc(NC(=O)c4ccc5ncccc5c4)cc3)ccc12
The growth of the first is lower: 17.4% for the first, 81.4% for the second.

First: COc1cc(Br)c(OC)cc1Br
Second: COc1ccc(/C(=N\O)c2cc(OC)c(OC)c(OC)c2)c(OC)c1N
The growth of the first is higher: 89.7% for the first, 48.4% for the second.

First: CC(=O)c1cc(C(=O)c2ccc3c(c2)Sc2ccccc2N3)c2cc(C)ccn12
Second: Cc1ccc2c(c1)C(C)Cc1c(ncnc1-n1cnc3ccccc31)N2C (stereo unspecified)
The growth of the first is lower: 35.1% for the first, 43% for the second.

Going from `Cc1cc(C(=O)O)c(N)c(C)n1` to `CN(C)c1nc(N)c(N=O)c(N)n1`, the growth rises from 106% to 111%.

First: c1ccc2c(c1)Oc1ccccc1C2C1c2ccccc2Oc2ccccc21
Second: O=S(=O)(NCCNc1cc(-c2cn(-c3ccccc3)nc2-c2ccccc2)ccn1)c1cccc2ccccc12
The growth of the first is higher: 94.1% for the first, 68.7% for the second.

Going from `CC/C=C\C[C@H](O)C/C=C1/C(=O)C(Cl)=C[C@@H]1C/C=C\CCCC(=O)O` to `Cc1ccc2nc(-c3c(CCCO)noc3N)[nH]c(=O)c2c1`, the growth falls from 94.5% to 89.6%.

Compared with `O=C(Nc1ccc(I)cc1)c1cc([N+](=O)[O-])ccc1O`, `Cc1ccc(S(=O)(=O)OCC(=O)Nc2ccc(C(=O)O)c(O)c2)cc1` is higher in growth: 29.7% for the first, 104% for the second.

First: O=C(CSc1nc(-c2ccc(Cl)cc2)cn1-c1ccc(Cl)cc1)c1ccc(Br)cc1
Second: O=S(=O)(NCCCNc1cc(-c2cn(-c3ccccc3)nc2-c2cccc(O)c2)ccn1)c1ccc(Br)cc1
The growth of the first is higher: 94.2% for the first, 20.7% for the second.

Going from `N#CC1=C(N)n2nc(-c3ccncc3)nc2NC1c1cccc2ccccc12` (stereo unspecified) to `COc1cc2c(cc1OCCCCn1c(-c3cc(=O)c4ccccc4o3)nc3ccccc31)N=C[C@@H]1CCCN1C2=O`, the growth rises from 106% to 108%.

Going from `CCOc1ccc(/C=C/C=N/NC(N)=S)cc1` to `NC(N)=NC(N)=Nc1ccccc1-c1ccccc1`, the growth rises from 91.7% to 105%.

Compared with `C=C1C(=O)O[C@H]2[C@H]1CC/C(COC(=O)NCCc1cccc(OC)c1)=C\CC[C@@]1(C)O[C@@H]21`, `CC(=O)N1Cc2ccccc2C(C)Cc2cc(Cl)ccc21` (stereo unspecified) is higher in growth: 91.7% for the first, 97.9% for the second.

Going from `Cc1c(C2=NNC(c3ccc4c(c3)OCO4)C2)[n+]([O-])c2ccccc2[n+]1[O-]` (stereo unspecified) to `Cc1oc2ncnc(Nc3ccccc3)c2c1C(=O)NCCO`, the growth falls from 161% to 108%.

First: O=C(OCCCCOC(=O)n1cnc2ccccc21)n1cnc2ccccc21
Second: CCCCCCOc1ccc(C2(Cl)c3ccccc3N(C)c3ccccc32)cc1
The growth of the first is higher: 105% for the first, 57.1% for the second.

First: Cc1nc2scc(-c3ccccc3)n2c(=O)c1CCO
Second: Cc1cc(NC(=O)COC(=O)c2sc3cc(F)ccc3c2Cl)no1
The growth of the first is lower: 103% for the first, 112% for the second.

Going from `CN(C)C1CCC(NC2=CC(=O)C=CC2=O)CC1` (stereo unspecified) to `COc1cc(-c2csc(NC(=O)c3cc(C(F)(F)F)cc(C(F)(F)F)c3)n2)cc(OC)c1OC`, the growth falls from 102% to 32.7%.

With `CC1(C)OC2COC3(C(=O)O)OC(C)(C)OC3C2O1` (stereo unspecified) the growth was 98.6%.

`CN1CCN(CCCOc2ccc3nc(Nc4ccc(C(F)(F)F)c(Cl)c4)ccc3c2)CC1` was tested, and the growth was -5.95% (active).
In the case of `COc1ncc(-c2ccc3ncnc(Nc4cccc(Cl)c4)c3c2)cc1NS(=O)(=O)CCN1CCOCC1`, the growth is reported as -17.1% (active).
With `C/C(=C\c1csc(C)n1)[C@@H]1C[C@@H]2O[C@]2(C)CCC[C@H](C)[C@H](O)[C@@H](C)C(=O)C(C)(C)[C@@H](O)CC(=O)N1` the growth was -83.3% (active).

Each compound was assayed on HOP-62 NSCLC in the same assay as above. Conditions: 10 µM unless noted.

First: CCN(CC)S(=O)(=O)c1ccc2[nH]c(=O)cc(C(=O)Nc3ccc(OC)cc3OC)c2c1
Second: Cc1cc(C)c2c(=O)[nH]c(SCC(=O)Nc3cccc(S(=O)(=O)N(C)C)c3)nc2n1
The growth of the first is higher: 105% for the first, 97.8% for the second.

First: COc1ccc(/C=C/C(=O)OCC(=O)NNC(=O)c2ccccc2)cc1OC
Second: Cc1c(C(=O)NCc2ccccc2)[n+](=O)c2cc(F)ccc2n1[O-]
The growth of the first is lower: 84.1% for the first, 94.8% for the second.

First: COc1ncc(-c2ccc3ncnc(Nc4cccc(Cl)c4)c3c2)cc1N(S(C)(=O)=O)S(C)(=O)=O
Second: COc1ncc(-c2ccc3ncnc(Nc4cccc(Cl)c4)c3c2)cc1NS(=O)(=O)CCN1CCOCC1
The growth of the first is higher: 79.1% for the first, 17.5% for the second.

Compared with `COc1cc(Br)c(OC)cc1Br`, `COc1ccc(/C(=N\O)c2cc(OC)c(OC)c(OC)c2)c(OC)c1N` is lower in growth: 93.5% for the first, 39.7% for the second.

Compared with `CC(=O)c1cc(C(=O)c2ccc3c(c2)Sc2ccccc2N3)c2cc(C)ccn12`, `Cc1ccc2c(c1)C(C)Cc1c(ncnc1-n1cnc3ccccc31)N2C` (stereo unspecified) is higher in growth: 21.1% for the first, 38.1% for the second.

First: Cc1cc(C(=O)O)c(N)c(C)n1
Second: CN(C)c1nc(N)c(N=O)c(N)n1
The growth of the first is lower: 106% for the first, 107% for the second.

Going from `c1ccc2c(c1)Oc1ccccc1C2C1c2ccccc2Oc2ccccc21` to `O=S(=O)(NCCNc1cc(-c2cn(-c3ccccc3)nc2-c2ccccc2)ccn1)c1cccc2ccccc12`, the growth falls from 89.6% to 68.2%.

Compared with `CC/C=C\C[C@H](O)C/C=C1/C(=O)C(Cl)=C[C@@H]1C/C=C\CCCC(=O)O`, `Cc1ccc2nc(-c3c(CCCO)noc3N)[nH]c(=O)c2c1` is higher in growth: 96.8% for the first, 103% for the second.

Compared with `O=C(Nc1ccc(I)cc1)c1cc([N+](=O)[O-])ccc1O`, `Cc1ccc(S(=O)(=O)OCC(=O)Nc2ccc(C(=O)O)c(O)c2)cc1` is higher in growth: 23.8% for the first, 100% for the second.

First: O=C(CSc1nc(-c2ccc(Cl)cc2)cn1-c1ccc(Cl)cc1)c1ccc(Br)cc1
Second: O=S(=O)(NCCCNc1cc(-c2cn(-c3ccccc3)nc2-c2cccc(O)c2)ccn1)c1ccc(Br)cc1
The growth of the first is higher: 48.3% for the first, 15.8% for the second.

First: N#CC1=C(N)n2nc(-c3ccncc3)nc2NC1c1cccc2ccccc12 (stereo unspecified)
Second: COc1cccc2nc(Nc3ccc(NC(=O)c4ccc5ncccc5c4)cc3)ccc12
The growth of the first is lower: 88.2% for the first, 91.9% for the second.

Compared with `CCOc1ccc(/C=C/C=N/NC(N)=S)cc1`, `NC(N)=NC(N)=Nc1ccccc1-c1ccccc1` is higher in growth: 106% for the first, 115% for the second.

Going from `C=C1C(=O)O[C@H]2[C@H]1CC/C(COC(=O)NCCc1cccc(OC)c1)=C\CC[C@@]1(C)O[C@@H]21` to `COc1cc2c(cc1OCCCCn1c(-c3cc(=O)c4ccccc4o3)nc3ccccc31)N=C[C@@H]1CCCN1C2=O`, the growth rises from 66.6% to 105%.

First: Cc1c(C2=NNC(c3ccc4c(c3)OCO4)C2)[n+]([O-])c2ccccc2[n+]1[O-] (stereo unspecified)
Second: CC(=O)N1Cc2ccccc2C(C)Cc2cc(Cl)ccc21 (stereo unspecified)
The growth of the first is lower: 92.1% for the first, 102% for the second.

Going from `O=C(OCCCCOC(=O)n1cnc2ccccc21)n1cnc2ccccc21` to `CCCCCCOc1ccc(C2(Cl)c3ccccc3N(C)c3ccccc32)cc1`, the growth falls from 98.3% to 82.4%.

First: Cc1nc2scc(-c3ccccc3)n2c(=O)c1CCO
Second: Cc1oc2ncnc(Nc3ccccc3)c2c1C(=O)NCCO
The growth of the first is lower: 92.5% for the first, 99% for the second.

Compared with `CN(C)C1CCC(NC2=CC(=O)C=CC2=O)CC1` (stereo unspecified), `Cc1cc(NC(=O)COC(=O)c2sc3cc(F)ccc3c2Cl)no1` is lower in growth: 116% for the first, 96.2% for the second.

Going from `CC1(C)OC2COC3(C(=O)O)OC(C)(C)OC3C2O1` (stereo unspecified) to `COc1cc(-c2csc(NC(=O)c3cc(C(F)(F)F)cc(C(F)(F)F)c3)n2)cc(OC)c1OC`, the growth falls from 91.2% to 46.4%.

In the case of `CN1CCN(CCCOc2ccc3nc(Nc4ccc(C(F)(F)F)c(Cl)c4)ccc3c2)CC1`, the growth is reported as -21.7% (active).
In the case of `C/C(=C\c1csc(C)n1)[C@@H]1C[C@@H]2O[C@]2(C)CCC[C@H](C)[C@H](O)[C@@H](C)C(=O)C(C)(C)[C@@H](O)CC(=O)N1`, the growth is reported as -69.5% (active).

From PubChem BioAssay (NCI)
